Measurements published in PubChem BioAssay AID2762 (National Center for Advancing Translational Sciences (NCATS), 2010).
Inconclusive results are not listed. Unmarked numbers belong to inactive results. Calls of active or inactive are those of the source. The call rests on the fitted dose curve; in most records, active means well fitted inhibition curve with a large enough effect; inconclusive means small, poorly fitted or top-dose-only effect, or effect the other way; inactive means no such curve, though single readings can be large or run the other way.

The compounds below were run against Nuclear receptor ROR-gamma (Mus musculus) (UniProt P51450) (assay: Concentration response confirmation assay for inhibitors of ROR gamma transcriptional activity). Settings: Drosophila S2 Gal4-RORgamma UAS-luciferase, 20 h; series mostly up to 46.1 µM; activity change, negative = inhibition: at the top concentration.
Chain of Nuclear receptor ROR-gamma (Mus musculus) (P51450 whole entry, looked up, the tested form may be a part): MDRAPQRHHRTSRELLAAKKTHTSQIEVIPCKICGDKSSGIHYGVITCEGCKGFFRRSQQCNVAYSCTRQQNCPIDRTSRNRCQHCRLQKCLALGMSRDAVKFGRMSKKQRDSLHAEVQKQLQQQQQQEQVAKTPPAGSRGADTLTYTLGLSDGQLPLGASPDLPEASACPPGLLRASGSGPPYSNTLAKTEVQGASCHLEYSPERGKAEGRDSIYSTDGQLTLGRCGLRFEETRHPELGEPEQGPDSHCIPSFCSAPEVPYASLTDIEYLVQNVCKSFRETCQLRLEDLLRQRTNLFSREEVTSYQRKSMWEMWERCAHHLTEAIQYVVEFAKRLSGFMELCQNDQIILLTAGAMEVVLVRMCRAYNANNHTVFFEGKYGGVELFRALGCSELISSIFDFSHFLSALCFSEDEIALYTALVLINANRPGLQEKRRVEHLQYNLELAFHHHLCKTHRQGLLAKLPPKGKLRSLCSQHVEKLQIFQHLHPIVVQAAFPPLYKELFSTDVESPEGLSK
Outline: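 Stable Schneider cell line, Gal4 DNA-binding domain fused to ROR gamma, UAS-luciferase. Cmpd 1 hr RT → CuSO4 700 uM final → 20 hr RT → luciferase reagent 10 min → luminescence.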
In the case of CCOC(=O)[C@@H]1[C@H]2COc3cc(OC)ccc3[C@@H]2N2C(=O)N(c3ccc(C)cc3)C(=O)[C@@]12C, the Potency is reported as 14.1 µM (active). For COc1ccc(C(=O)Nc2nc3cc4c(cc3s2)OCCO4)c(OC)c1, the Potency was 0.0628 µM (active). For COc1ccc(C(C#N)N2N=C(C)CC2c2ccccc2)cc1 (centres undefined), the “activity change, negative = inhibition” value was 7.28%. With COc1cc(C2c3cc4c(cc3C(OC3OC5COC(c6cccs6)OC5C(O)C3O)C3COC(=O)C23)OCO4)cc(OC)c1O (centres undefined) the Potency was 4.99 µM (active). For Cc1ccc(Oc2nc(-c3ccccn3)nc3ccccc23)cc1, the Potency was 0.396 µM (active). In the case of CCn1nc(C)c(CN2CCC(n3nccc3NC(=O)c3ccc4c(c3)OCO4)CC2)c1C, the “activity change, negative = inhibition” value is reported as 0.701%. C=C(C)c1cccc(C(C)(C)NC(=O)N2CCN(CC)CC2)c1 was tested, and the “activity change, negative = inhibition” value was -10.7%. With CCc1ccc(-c2nc(CSCC(=O)NC3CC3)c(C)o2)cc1 the Potency was 3.97 µM (active). For COc1ccc(-c2cc(C(F)(F)F)nc(S(=O)(=O)CCCC(=O)Nc3cccnc3Cl)n2)cc1OC, the Potency was 11.2 µM (active). In the case of COc1ccc(OC)c(/C=C2\SC(=S)N(C(C(=O)O)c3ccccc3)C2=O)c1 (centres undefined), the “activity change, negative = inhibition” value is reported as 13.7%. O=C(CN1CCCCCC1)Nc1ccc(S(=O)(=O)N2CCOCC2)cc1 was tested, and the “activity change, negative = inhibition” value was 19.2%. For Clc1ccccc1/C=N/NC1=Nc2cccc3cccc1c23, the Potency was 0.199 µM (active). For Cc1cc(C)nc(-n2nc(C)cc2NC(=O)c2ccc(F)cc2F)n1, the Potency was 0.996 µM (active). With Cc1nn(-c2ccccc2)c(C)c1C(=O)Nc1nnc(-c2ccco2)o1 the Potency was 0.996 µM (active). CC(C)(C)S(=O)(=O)c1cnc2c(-c3ccsc3)cnn2c1N was tested, and the Potency was 22.3 µM (active). In the case of Cc1cc(NCc2ccccn2)n2ncc(-c3ccc(Cl)cc3)c2n1, the Potency is reported as 0.199 µM (active). In the case of Cc1ccc2nc(-c3ccc(NC(=O)COC(=O)c4ccc(=O)[nH]c4)cc3)sc2c1, the Potency is reported as 1.41 µM (active). In the case of Cc1cc(C)c(S(=O)(=O)NCCn2ccc3ccccc32)c(C)c1, the “activity change, negative = inhibition” value is reported as -4.64%. COC(=O)c1ccc(Oc2cc(C)nc(-n3nc(C)cc3C)n2)cc1 was tested, and the Potency was 1.58 µM (active).
